# According to PubChem BioAssay (NCI):
# Where “and” joins values, the source holds several entries; their conditions need not be identical. Equal values may be shown once. About 79,000 compounds went through this panel and 15% of them were active in at least one assay; those are over-represented in the sample as a whole. A structure can be active in one record and inactive in another. Calls of active or inactive are those of the source. No stated cut-off is given here; in the data, active means growth inhibition above about 70%; inactive means the rest.
# Tests used:
# [1] = NCI Yeast Anticancer Drug Screen. Data for the rad50 strain (AID 155);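 further: 0% = growth of vehicle-only cultures of the same strain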; conditions: S. cerevisiae rad50 strain growth inhibition, stronger effect = higher value
# Procedure, shortened: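 Compounds were tested on a yeast strain with an engineered DNA damage repair alteration; the reported value is growth inhibition normalised to vehicle treatment.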
# [2] = NCI Yeast Anticancer Drug Screen. Data for the mec2-1 strain (AID 157); conditions: S. cerevisiae mec2-1 strain, stronger effect = higher value
# Procedure, shortened: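 Cells of the genetically defined mec2-1 yeast strain are incubated with test compound. Inhibition of growth is calculated against vehicle-treated controls.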
# [3] = NCI Yeast Anticancer Drug Screen. Data for the sgs1 mgt1 strain (AID 161);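 further: 0% = growth of cultures given vehicle only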; conditions: S. cerevisiae sgs1 mgt1 strain, stronger effect = higher value
# Procedure, shortened: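 Test agents were incubated with a DNA-repair-mutant yeast strain. Growth was then read and compared against vehicle-treated controls.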
# [4] = NCI Yeast Anticancer Drug Screen. Data for the cln2 rad14 strain (AID 165);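 further: 0% = growth equal to vehicle treated cultures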; conditions: S. cerevisiae cln2 rad14 strain, stronger effect = higher value
# Procedure, shortened: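 The screen exposed genetically defined yeast (cln2 rad14) to test compounds and scored growth inhibition relative to vehicle-treated controls.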
# [5] = NCI Yeast Anticancer Drug Screen. Data for the bub3 strain (AID 167); conditions: S. cerevisiae bub3 mutant strain, stronger effect = higher value
# Procedure, shortened: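 Growth of a checkpoint-deficient yeast mutant is measured after compound exposure. Values represent inhibition relative to vehicle.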
# [6] = NCI Yeast Anticancer Drug Screen. Data for the mlh1 rad18 strain (AID 175); conditions: S. cerevisiae mlh1 rad18 strain growth inhibition, stronger effect = higher value
# Procedure, shortened: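 Compound-treated yeast growth, normalised to vehicle controls. Strain bears defined DNA repair mutations.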
# [7] = at 5.0 µM (retest, dose inferred, filed as 0.5)
# [8] = at 50.0 µM (retest, dose inferred, filed as 5.0)
Compound,"growth inhibition [1, 7]","growth inhibition [1, 8]",growth inhibition ([1]; at 50.0 µM),"growth inhibition [2, 7]","growth inhibition [2, 8]",growth inhibition ([2]; at 50.0 µM),"growth inhibition [3, 7]","growth inhibition [3, 8]",growth inhibition ([3]; at 50.0 µM),"growth inhibition [4, 7]","growth inhibition [4, 8]",growth inhibition ([4]; at 50.0 µM),"growth inhibition [5, 7]","growth inhibition [5, 8]",growth inhibition ([5]; at 50.0 µM),"growth inhibition [6, 7]","growth inhibition [6, 8]",growth inhibition ([6]; at 50.0 µM)
Cc1ccccc1N=Nc1ccc(N=Nc2ccc(N)nc2N)c(C)c1,2% (inactive),-23% (inactive),31.2% (inactive),-19% (inactive),17% (inactive),62.1% (inactive),-1% (inactive),11% (inactive),10.1% (inactive),-4% (inactive),-27% (inactive),15.3% (inactive),-3% (inactive),9% (inactive),82.2% (active),-2% (inactive),-29% (inactive),28.9% (inactive)
Nc1cc2c(cc1[N+](=O)[O-])[nH]c1c(-c3ccccc3)nccc12,9% (inactive),97% (active),99.2% (active),-5% (inactive),99% (active),96.4% (active),10% (inactive),99% (active),99.3% (active),1% (inactive),89% (active),99.1% (active),28% (inactive),98% (active),99.2% (active),2% (inactive),98% (active),98.9% (active)
COc1cccc(NC(=S)C(C#N)C(=O)Nc2cccc(C(F)(F)F)c2)c1 (stereo not drawn),66% (inactive),95% (active),78.2% (active),74% (active),97% (active),84.9% (active),52% (inactive),91% (active),85.5% (active),52% (inactive),88% (active),43.1% (inactive),48% (inactive),95% (active),87% (active),88% (active),96% (active),70.5% (active)
O=C1CSC(=S)N1c1ccc(F)c(F)c1,4% (inactive),90% (active),97.5% (active),-12% (inactive),95% (active),97.2% (active),4% (inactive),94% (active),97% (active),-3% (inactive),43% (inactive),86.2% (active),0% (inactive),92% (active),96.3% (active),-3% (inactive),95% (active),96.4% (active)
Nc1ccc2c(ccc3ccc4ccccc4c32)c1,-6% (inactive),93% (active),96.7% (active),-8% (inactive),98% (active),96.8% (active),-8% (inactive),98% (active),97.8% (active),-7% (inactive),96% (active),95.5% (active),-6% (inactive),97% (active),96.7% (active),17% (inactive),97% (active),95.6% (active)
c1ccc2c(c1)CNc1ccccc1-2,4% (inactive),58% (inactive),48% (inactive),-10% (inactive),21% (inactive),42.7% (inactive),0% (inactive),66% (inactive),83.5% (active),6% (inactive),16% (inactive),7.4% (inactive),47% (inactive),60% (inactive),85.5% (active),3% (inactive),45% (inactive),92.1% (active)
O=[N+]([O-])C1=C(c2ccccc2)SC=C(c2ccccc2)S1,6% (inactive) and -1% (inactive),13% (inactive) and -6% (inactive),24% (inactive) and 71.5% (active),-6% (inactive) and 10% (inactive),-3% (inactive) and 1% (inactive),13.4% (inactive) and 82.9% (active),3% (inactive) and 22% (inactive),-1% (inactive) and -5% (inactive),31.6% (inactive) and 84.7% (active),18% (inactive) and 1% (inactive),64% (inactive) and -4% (inactive),54.9% (inactive) and 89.1% (active),48% (inactive) and 50% (inactive),80% (active) and 28% (inactive),12.4% (inactive) and 84.8% (active),-9% (inactive) and 17% (inactive),-10% (inactive) and -3% (inactive),57.5% (inactive) and 85.9% (active)
C[C@H]1CC[C@H]([C@@H](C)[C@H]2[C@@H](O)C[C@H]3[C@@H]4CC[C@H]5C[C@@H](O)CC[C@]5(C)[C@H]4CC[C@]23C)NC1,32% (inactive) and 5% (inactive),94% (active) and 96% (active),91.3% (active) and 88.7% (active),19% (inactive) and 2% (inactive),98% (active) and 99% (active),91.8% (active) and 85.7% (active),23% (inactive) and 4% (inactive),98% (active) and 94% (active),92.5% (active) and 85.7% (active),23% (inactive) and 1% (inactive),97% (active) and 60% (inactive),91% (active) and 88.3% (active),24% (inactive) and 0% (inactive),98% (active) and 92% (active),92.1% (active) and 89.3% (active),28% (inactive) and -4% (inactive),97% (active) and 98% (active),84.5% (active) and 89.2% (active)
C=C1C(=O)OC2C[C@@]3(C)CCC[C@H](C)C3=CC12 (stereo partly drawn) (tested in a mixture with another compound),15% (inactive),97% (active),85.2% (active),32% (inactive),99% (active),93% (active),27% (inactive),99% (active),93.1% (active),19% (inactive),79% (active),60.5% (inactive),5% (inactive),97% (active),92.5% (active),23% (inactive),98% (active),89.2% (active)
Oc1ccccc1C=Nc1ccccc1O,22% (inactive),32% (inactive),59.2% (inactive) and 56.2% (inactive),8% (inactive),22% (inactive),36.7% (inactive) and 41.9% (inactive),7% (inactive),16% (inactive),35.5% (inactive) and 42.1% (inactive),-5% (inactive),5% (inactive),17.2% (inactive) and 32.1% (inactive),79% (active),65% (inactive),54.4% (inactive) and 72.1% (active),38% (inactive),47% (inactive),49.8% (inactive) and 29.6% (inactive)
Cc1cc(=O)[nH]c2ccc(Cc3ccc(N)cc3)cc12,-3% (inactive),12% (inactive),6.25% (inactive) and 15.6% (inactive),9% (inactive),22% (inactive),1.7% (inactive) and 0.45% (inactive),15% (inactive),27% (inactive),14.6% (inactive) and 1.2% (inactive),0% (inactive),-2% (inactive),13.2% (inactive) and 31.4% (inactive),3% (inactive),10% (inactive),19.1% (inactive) and -13.5% (inactive),21% (inactive),22% (inactive),11.8% (inactive) and -1% (inactive)
COC(=O)C(=O)C(C(=O)C(c1ccccc1)c1ccccc1)c1nc2n(c1O)/C(=N/C(=O)Nc1ccc(Cl)cc1)N=N2 (stereo not drawn),0% (inactive),41% (inactive),76.6% (active),6% (inactive),58% (inactive),87.2% (active),6% (inactive),80% (active),85.7% (active),-11% (inactive),30% (inactive),56.3% (inactive),-1% (inactive),35% (inactive),41.2% (inactive),-3% (inactive),41% (inactive),78.5% (active)
C[N+]1(Cc2ccc(Cl)c(Cl)c2)CCCC1C1CCCN(Cc2ccc(Cl)c(Cl)c2)C1 (stereo not drawn),-4% (inactive),51% (inactive),6.55% (inactive) and -11.7% (inactive),-2% (inactive),59% (inactive),-3.95% (inactive) and 3.6% (inactive),3% (inactive),80% (active),5.3% (inactive) and 14% (inactive),-11% (inactive),27% (inactive),-15.3% (inactive) and 42.5% (inactive),-1% (inactive),61% (inactive),22.2% (inactive) and 15.3% (inactive),-2% (inactive),76% (active),29.1% (inactive) and 48.3% (inactive)
CCSC(=NC)Nc1ccc(Oc2ccc(Cl)cc2)cc1,38% (inactive),90% (active),81.9% (active),39% (inactive),83% (active),67.8% (inactive),40% (inactive),99% (active),92.4% (active),33% (inactive),75% (active),71.1% (active),46% (inactive),72% (active),88.2% (active),46% (inactive),97% (active),81.6% (active)
CO[C@H](C(=O)[C@@H](O)[C@@H](C)O)[C@@H]1Cc2cc3cc(OC4CC(OC5CC(O)C(O)C(C)O5)C(O)C(C)O4)c(C)c(O)c3c(O)c2C(=O)[C@H]1OC1CC(OC2CC(OC3CC(C)(O)C(O)C(C)O3)C(O)C(C)O2)C(O)C(C)O1 (stereo partly drawn),12% (inactive),77% (active),72.1% (active) and 5.15% (inactive),7% (inactive),39% (inactive),33% (inactive) and -0.5% (inactive),6% (inactive),37% (inactive),62.4% (inactive) and 17.8% (inactive),21% (inactive),47% (inactive),93.2% (active) and 11.2% (inactive),-2% (inactive),43% (inactive),44.5% (inactive) and 24.1% (inactive),4% (inactive),33% (inactive),41.5% (inactive) and 14.4% (inactive)
COc1ccc2nc3cc(Cl)ccc3c(NCCCNCc3cc(OC)c(OC)c(OC)c3)c2c1,18% (inactive),92% (active),98.2% (active),-3% (inactive),62% (inactive),98.3% (active),6% (inactive),87% (active),98.3% (active),21% (inactive),83% (active),98.8% (active),22% (inactive),82% (active),98.8% (active),3% (inactive),92% (active),98% (active)
